According to PubChem BioAssay AID652097 (National Center for Advancing Translational Sciences (NCATS), 2013):
Active and inactive are the calls of the source.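 The calls were made as follows: active = microscopy shows reduced glucosylceramide buildup in Gaucher patient macrophages after treatment; inactive = no reduction in glucosylceramide buildup seen.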

Experiment: Extended Characterization of Activators of N370S glucocerebrosidase as a Potential Chaperone Treatment of Gaucher Disease: GC accumulation
Details: N370S Gaucher macrophages, immunofluorescence microscopy
Text: Glucocerebrosidase (GCase) catalyzes the hydrolysis of beta-glucocerebroside (GC) to glucose and ceramide in lysosomes. Mutations in the glucocerebrosidase gene result in Gaucher disease, an autosomal recessive lysosomal storage disorder. Many of the mutations encountered in patients with Gaucher disease are missense alterations that may cause misfolding, decreased stability and/or mistrafficking of this lysosomal protein. […] These inhibitors include iminosugar analogs and other inhibitors that were discovered as part of previous work. However, the enhancement of enzyme activity by the chaperone action of an enzyme inhibitor must be balanced against the direct inhibition of the enzyme. […] In this extended characterization of our probe, we have further characterized the activity of probes in relevant models of Gaucher disease. This assay attempts to quantitate translocated glucocerebrosidase protein in patient-derived macrophages following extended compound incubation. NIH Chemical Genomics Center [NCGC] NIH Molecular Libraries Probe Production Centers Network [MLPCN] MLPCN Grant: MH086442 Assay Submitter (PI): Ellen Sidransky, NHGRI
Macrophages derived from N370S/N370S Gaucher patients and a control were seeded in Lab-Tek 4 chamber slides (Fisher Scientific, Pittsburgh, PA). After compound treatment, cells were fixed in 3% paraformaldehyde. […]

Q: With `C#Cc1ccc(NC(=O)c2cnn3c(C)cc(C)nc23)cc1` as the compound, how does the outcome read?
A: active; decreased
